From ChEMBL document CHEMBL4513146, “CO-ADD screening of Karazin Kharkiv National University (Ukraine) compounds”
Measured potencies and affinities stand elsewhere.

Key:
[1] = test system: Staphylococcus aureus; conditions: Concentration 32 ug.mL-1;; ASSAY_TEST Inhibition of Bacterial Growth; detection method Absorption (OD600); MEDIA CAMHB; plate type 384well; NBS; CORNING #3640; time 18 hr
[2] = test system: Escherichia coli; conditions: Concentration 32 ug.mL-1;; ASSAY_TEST Inhibition of Bacterial Growth; detection method Absorption (OD600); MEDIA CAMHB; plate type 384well; NBS; CORNING #3640; time 18 hr

Row | Compound | Inhibition [1] | Inhibition [2]
1 | Cc1ccc2c(c1)N(C(=O)Cn1nc3ccc(Sc4ccccc4)nn3c1=O)CCO2 | 5.63% | 2.06%
2 | Cc1cc(C)cc(Oc2nccn3c(=O)n(CC(=O)Nc4cccc(Cl)c4)nc23)c1 | -12.18% | -3.44%
3 | COc1cc(OC)c(NC(=O)Cn2nc3c(Oc4ccccc4)nccn3c2=O)cc1Cl | -15.01% | -15.59%
4 | CC(C)Sc1ccc2nn(CC(=O)Nc3ccc(F)cc3Cl)c(=O)n2n1 | -4.06% | -3%
5 | COc1ccccc1Cn1c(=O)c2sccc2n2c(=O)n(Cc3ccccc3)nc12 | 4.84% | -5.32%
6 | Cc1ccc(NC(=O)Cn2nc3c(Sc4ccccc4)nccn3c2=O)c(Br)c1 | -10.94% | -14.81%
7 | COc1cccc(Cn2nc3ccc(-c4ccccc4)nn3c2=O)c1 | 13.4% | -1.58%
8 | CCc1ccc(N(Cc2cccc(F)c2)S(=O)(=O)c2cccn3c(C)nnc23)cc1 | 10.02% | -2.48%
9 | COc1ccc(NC(=O)Cn2nc3ccc(SC(C)(C)C)nn3c2=O)cc1OC | 4.97% | 2.49%
10 | COc1ccc(CN(c2ccc(F)cc2)S(=O)(=O)c2cccn3cnnc23)cc1F | 11.25% | -4.31%
11 | COc1cccc(-n2ccn3c(SCC(=O)Nc4ccccc4Cl)nnc3c2=O)c1 | 11.46% | -4.64%
12 | Cc1cccc(Oc2nccn3c(=O)n(CC(=O)Nc4cccc(C(F)(F)F)c4)nc23)c1C | 4.71% | -4.64%
13 | COc1ccc(C(=O)CSc2nnc3c(=O)n(-c4ccc(F)c(F)c4)ccn23)cc1OC | 3.91% | -0.1%
14 | Cc1ccc(Oc2nc3ccccc3n3c(=O)n(CC(=O)Nc4ccc5c(c4)OCO5)nc23)cc1 | 1.4% | -7.69%
15 | CCc1nnc2c(SCC(=O)Nc3cccc(Br)c3)nc3ccccc3n12 | 1.73% | -7.45%
16 | CCCN(C)c1nccn2c(=O)n(CC(=O)Nc3cccc(Cl)c3F)nc12 | 4.66% | 0.13%
17 | O=c1n(Cc2ccc3c(c2)OCO3)nc2ccc(-c3ccccc3)nn12 | 12.41% | -0.49%
18 | CCc1nnc2c(S(=O)(=O)N(Cc3ccccc3C)c3ccc(C(C)C)cc3)cccn12 | 3.95% | -8.12%
19 | COc1ccc2[nH]cc(C(=O)CSc3nnc4c(=O)n(-c5cccc(Cl)c5C)ccn34)c2c1 | 18.84% | 2.67%
20 | Cc1cc2nn(CC(=O)Nc3ccccc3)c(=O)n2c(Nc2ccc(C)c(F)c2)n1 | 8.29% | -1.41%
21 | Cc1ccccc1N1CCN(c2nccn3c(=O)n(CC(=O)Nc4cccc(C(C)C)c4)nc23)CC1 | 14.78% | -9.47%
22 | C=Cc1ccc(CN(c2cccc(F)c2)S(=O)(=O)c2ccc3nnc(C)n3c2)cc1 | 2.75% | -8.1%
23 | COc1cccc(CN(c2ccc(C(C)C)cc2)S(=O)(=O)c2cccn3cnnc23)c1 | 7.94% | -1.44%
24 | Cc1cc2nn(CC(=O)Nc3cc(F)ccc3C)c(=O)n2c(Nc2ccc(F)c(C)c2)n1 | 9.03% | -0.59%

Row | Compound | Inhibition [1] | Inhibition [2]
25 | COC(=O)c1ccc(Cn2nc3ccc(S(=O)(=O)N4CCCCCC4)cn3c2=O)o1 | -11.6% | -1.2%
26 | CCCCN(C)C(=O)CSc1nnc2c(=O)n(Cc3ccc(F)cc3)ccn12 | 7.74% | -2.27%
27 | CCc1nnc2c(SCC(=O)Nc3ccccc3Br)nc3ccccc3n12 | 10.46% | 0.26%
28 | CCOc1ccccc1CNC(=O)CCc1nnc2ccc(-c3ccccc3)nn12 | 9.42% | -2.56%
29 | COc1ccc(NC(=O)C(C)Sc2nnc3c(=O)n(-c4cccc(OC)c4)ccn23)cc1 (configuration not stated) | 6.45% | -9.09%
30 | CCCc1nnc2c(=O)n(CC(=O)Nc3cccc(Br)c3)c3ccccc3n12 | 8.23% | -5.6%
31 | CCCn1c(=O)c2sccc2n2c(CCC(=O)NCCC34CC5CC(CC(C5)C3)C4)nnc12 | 0.48% | -2.55%
32 | CCCCN(C)c1ccc2nnc(CCc3nc(-c4ccc(OCc5ccccc5)cc4)no3)n2n1 | -12.25% | -8.06%
33 | Cc1ccc(Sc2ccc3nn(CC(=O)Nc4ccc(F)c(Cl)c4)c(=O)n3n2)cc1 | 7.06% | 0.26%
34 | Cc1ccc(CN(c2ccc3c(c2)OCO3)S(=O)(=O)c2ccc3nnc(C)n3c2)cc1 | -0.98% | -3.16%
35 | Cc1ccc(NC(=O)Cn2nc3cc(C)nc(Nc4ccc(F)cc4)n3c2=O)cc1 | 6.17% | -2.28%
36 | O=c1c2sccc2n2c(=O)n(Cc3c(F)cccc3Cl)nc2n1CCc1ccccc1 | 3.01% | -6.52%
37 | Cc1cc2nn(CC(=O)N3CCCC3)c(=O)n2c(Nc2ccc(C)c(F)c2)n1 | 5.2% | -7.93%
38 | O=C(CSc1nnc2c(=O)n(Cc3ccc(F)cc3)ccn12)NC1CCCC1 | 13.37% | -4.53%
39 | CCCCc1ccc(NC(=O)Cn2nc3ccc(C(=O)Nc4ccc(OC)cc4)cn3c2=O)cc1 | 3.96% | -4.6%
40 | COC(=O)c1sccc1NC(=O)CSc1nc2ccccc2n2c(C)nnc12 | 17.15% | 5.14%
41 | Cc1ccc(-c2cc3c4nn(CC(=O)NC5CCCC5)c(=O)n4ccn3n2)cc1C | -0.99% | -0.5%
42 | Cc1nnc2c(SCC(=O)Nc3ccc(C#N)cc3)nc3ccccc3n12 | -1.63% | -2.61%
43 | CCOC(=O)c1ccccc1NC(=O)Cn1nc2c3cc(-c4ccc(Cl)cc4)nn3ccn2c1=O | 7.33% | 2.34%
44 | CSc1cccc(NC(=O)Cn2c(=O)c3nnc(C(C)C)n3c3ccccc32)c1 | 14.38% | 4.25%
45 | O=C(Cn1nc2ccc(Sc3cccc(F)c3)nn2c1=O)Nc1cccc(C(F)(F)F)c1 | 5.63% | -8.75%
46 | Cc1ccc(-c2ccc3nn(CC(=O)N4CCN(c5ccccc5F)CC4)c(=O)n3n2)cc1C | 3.55% | -1.18%
47 | Cc1cc2nn(CC(=O)Nc3cccc(F)c3)c(=O)n2c(Nc2ccc(F)c(C)c2)n1 | -1.56% | -7.72%
48 | COc1ccc(CNC(=O)Cn2nc3c(SC4CCCCC4)nccn3c2=O)cc1 | 8.37% | -2.77%

Row | Compound | Inhibition [1] | Inhibition [2]
49 | Cc1cc(NC(=O)CSc2nc3ccccc3n3cnnc23)ccc1Br | 13.29% | 3.15%
50 | Cc1cc(Br)ccc1NC(=O)Cn1nc2c(Sc3cccc(F)c3)nccn2c1=O | 10.13% | -1.3%
51 | CCc1ccc(N(Cc2ccccc2C)S(=O)(=O)c2cccn3c(C)nnc23)cc1 | 9.52% | -5.19%
52 | CCCCOc1ccc(-c2cc3c4nnc(SCC(=O)Nc5cc(C)ccc5C)n4ccn3n2)cc1 | -14.19% | -10.44%
53 | COc1ccc(-c2cc3c4nnc(SCC(=O)Nc5ccccc5F)n4ccn3n2)cc1 | -1.6% | -2.74%
54 | CCOc1ccc(NC(=O)Cn2nc3c4cc(-c5ccc(C)cc5)nn4ccn3c2=O)cc1 | 9.82% | 2.19%
55 | CSc1ccc(CNC(=O)Cn2nc3c(N4CCN(c5ccccc5)CC4)nccn3c2=O)cc1 | 15.59% | 0.69%
56 | Cc1c(Cl)cccc1NC(=O)Cn1nc2c(N3CCOCC3)nc3ccccc3n2c1=O | 6.58% | -0.44%
57 | Cc1ccc(N(Cc2ccc(F)cc2)S(=O)(=O)c2ccc3nnc(C)n3c2)cc1 | 0.5% | -5.57%
58 | O=C(Cn1nc2c3sccc3ncn2c1=O)Nc1ccc2c(c1)OCO2 | -1.71% | -14.29%
59 | COc1cccc(-n2ccn3c(SCC(=O)c4c(C)[nH]c5ccccc45)nnc3c2=O)c1 | 10.32% | -7.21%
60 | Cc1ccc(Cn2nc3c(=O)n(-c4ccc(C)c(C)c4)ccn3c2=O)cc1 | 14.06% | -0.87%
61 | Cc1cc(C)c(NC(=O)CSc2nnc3ccc(C(=O)Nc4cccc(F)c4)cn23)c(C)c1 | 12.67% | 2.09%
62 | CCc1ccc(N(Cc2ccccc2Cl)S(=O)(=O)c2cccn3c(C)nnc23)cc1 | 18.06% | 0.45%
63 | COc1cccc(-n2ccn3c(=O)n(Cc4ccc([N+](=O)[O-])cc4)nc3c2=O)c1 | 7.57% | -2.91%
64 | Cc1ccc(Sc2nccn3c(=O)n(CC(=O)Nc4c(C)cc(C)cc4C)nc23)c(C)c1 | 17.35% | 1.82%
65 | COc1ccc(C)cc1NC(=O)Cn1nc2c3cc(-c4ccc(Cl)cc4)nn3ccn2c1=O | 8.09% | 3.41%
66 | Cc1nnc2c(S(=O)(=O)N(Cc3ccc(F)cc3)c3ccc(F)c(F)c3)cccn12 | 15.7% | 3.7%
67 | CCc1nnc2c(S(=O)(=O)N(Cc3ccc(F)cc3)c3ccc(Cl)cc3)cccn12 | 8.89% | -2.23%
68 | CC(C)(C)Sc1ccc2nn(CC(=O)NCc3ccc(Cl)cc3)c(=O)n2n1 | 1.41% | -5.27%
69 | O=C(CSc1nnc2c3cc(-c4ccccc4)nn3ccn12)Nc1cccc(Br)c1 | 9.78% | 2.01%
70 | Cc1cc2nn(CC(=O)NCc3ccccc3)c(=O)n2c(Nc2ccc(C)c(F)c2)n1 | -14.43% | -0.54%
71 | CCOc1ccc(-n2ccn3c(SCc4cccc(C(F)(F)F)c4)nnc3c2=O)cc1 | 18.58% | 1.02%
